Out of some 31,000 sequences screened, about 1,400 (4.5%) were called active. Only a selection was taken, and actives are over-represented in it overall. A number with no mark means an inactive call.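 How the source made its calls: active means median seed-adjusted z-score above 1 or below -1; inactive means the rest.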
Experiment: Novel Modifiers of Survival Motor Neuron (SMN) Protein: Gene Identification via Genome-wide siRNA Screen;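 further: luminescence tracks full-length SMN protein made from the SMN2 reporter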
Conditions: HEK293T SMN2-luciferase reporter, siRNA knockdown, 72 h; actives lie on both sides
How it was run: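 siRNA screen, 10418 genes ×3 siRNAs; 1 pmol/well, lipid reverse transfection into HEK293T SMN2-luc reporter line. 72 h, 37 °C, 5% CO2; ONE-Glo readout. Data: neg-ctrl normalized, log10, MAD; hit = MAD >1.0 or < -1.0.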
In the case of GCCUACUUCAUUCAUCAUATT against KSR1, the median seed-adjusted z-score is reported as 0.0873. GCCUCAAGGUUCACCUGAATT against PRDM1 gave a median seed-adjusted z-score of -0.16. For CGGCCUUCAUCGCAGUACATT against SLC7A5, the median seed-adjusted z-score was 0.00397. For GAAACAGUGCUAGAUAAAATT against SULT1C2, the median seed-adjusted z-score was 0. GGCGACAGAUGUGAAAGAATT against LDLR showed a median seed-adjusted z-score of -0.142. With GCUCAGCCCUUACUGUACATT against ZNF569 the median seed-adjusted z-score was 0.425. For GACUCUCUACCAUGGAUUUTT against SLC25A42, the median seed-adjusted z-score was -1.02 (active). In the case of GGACGGAAGAUUUUCGUAUTT against SR140, the median seed-adjusted z-score is reported as 1.16 (active). Sequence CCAUGACACGGUCCUCCAATT against ICAM2 has a median seed-adjusted z-score of 0.269. Sequence GAAGAUUGCUAAUGACAAUTT against GOT1 has a median seed-adjusted z-score of 0.0103. Work on GCACUUUUCGAGGAGGAGATT against SLC12A7 yielded a median seed-adjusted z-score of -0.0309. Sequence CCGUCACAGUAGAGACUAUTT against LRRC4C has a median seed-adjusted z-score of -0.122. GACUAUUCCUGAUCCUUAUTT against AGBL2 gave a median seed-adjusted z-score of -0.796. For GCACCAUAGACUUUCGGGATT against HPCA, the median seed-adjusted z-score was 0.12. Work on GAUCUGGUCGAGUUUAAAATT against NAT2 yielded a median seed-adjusted z-score of -0.0495. Work on GGAUCUGCAUAGUGACCAATT against PSMB1 yielded a median seed-adjusted z-score of -0.35. GAAUGCAGGGAGAAACUUATT against TRIM64 gave a median seed-adjusted z-score of -0.024. In the case of GAAUAUCGGUUGGAUUAUATT against ITGAV, the median seed-adjusted z-score is reported as 1.17 (active). Sequence GCUACACUCAACUACCUGATT against ADCY5 has a median seed-adjusted z-score of -0.123. Work on GAGAUGCGCAAAUUCACUCTT against IP6K2 yielded a median seed-adjusted z-score of -0.193. With GGUCAGAACAUUCACCGAATT against CFTR the median seed-adjusted z-score was -1.23 (active). Sequence GGAACUGUUUUUACAAGCATT against MKRN1 has a median seed-adjusted z-score of -0.496. Sequence GGUUUUAACUGGAACUGGATT against HIF1AN has a median seed-adjusted z-score of -0.0315. For CAAGAGCACCGGUAAGGAATT against HSPA2, the median seed-adjusted z-score was -0.0343. For GCACCAAAGUAUACAACGATT against PRKAR2B, the median seed-adjusted z-score was -0.777. In the case of GAUGCGAUUUGAUGAGAUATT against EPS15L1, the median seed-adjusted z-score is reported as -0.0511. In the case of ACAUCGCCCUCAAACGGGATT against ACTL7A, the median seed-adjusted z-score is reported as 1.1 (active). GGAUGUUUUUCGAAGGAUATT against RHEB showed a median seed-adjusted z-score of -0.387. For AGCUGGAGGUCAACAAGUATT against TIMP3, the median seed-adjusted z-score was -1.05 (active). For CCUUCUAUCAUGUAAGCUATT against IL1A, the median seed-adjusted z-score was 1.12 (active). With GGAAUUUUUCGGGUGGUUATT against ELF5 the median seed-adjusted z-score was -0.45. Work on CCAUCUUGGUAAUGCCCAUTT against HTR1D yielded a median seed-adjusted z-score of -0.155. For CAACUAGUGCAACCAGUAATT against ZNF207, the median seed-adjusted z-score was -3.1 (active). For GGAUUCUCAGUUACACUUATT against SLC25A3, the median seed-adjusted z-score was -0.495. Work on CCAGUGUACUCAGUCUAUUTT against STAM2 yielded a median seed-adjusted z-score of -0.24. For GCCUGGGUCAAAUACAGUATT against KLHL20, the median seed-adjusted z-score was -0.0828. Sequence AGGAGAUCGUCGUCACUGATT against NNMT has a median seed-adjusted z-score of -0.095. Work on GCCGAUACCUUCACUCGAATT against TAP1 yielded a median seed-adjusted z-score of -0.506. In the case of CCUCUUACACUUUUCCGAATT against PECI, the median seed-adjusted z-score is reported as -0.0254. For GGACUACAGCGGACAAGGATT against WDR1, the median seed-adjusted z-score was -0.457. In the case of GGUACAUCAUGAUAGAACATT against ABCD2, the median seed-adjusted z-score is reported as -0.102. With CCUGUGGUUUGCUAUCUAATT against SLC24A5 the median seed-adjusted z-score was -0.166. Work on CAGACUACCCUGAUAGUUUTT against FLVCR1 yielded a median seed-adjusted z-score of 0.197. GUAUCAAUCUUUGCGGAUATT against KL gave a median seed-adjusted z-score of -0.267. In the case of UGCUGACCUCGUUACCUUUTT against UCP3, the median seed-adjusted z-score is reported as 1.23 (active). Sequence GCUGAAUAUCUACACGGAATT against SLCO4A1 has a median seed-adjusted z-score of -0.0802. GACCCACUCUUGAAAGACATT against ZNF304 showed a median seed-adjusted z-score of -0.44. Work on GUCCAAAUACAGUCUCUUATT against MAP3K14 yielded a median seed-adjusted z-score of -0.0609. Work on CCACUCUCAUUGUGACUGATT against DDX54 yielded a median seed-adjusted z-score of 0. With GCAAAUCGCUAGCAUCAUUTT against MLL2 the median seed-adjusted z-score was -2.11 (active). In the case of CAGAGUCUUUCAUUCGAAUTT against SPATA5, the median seed-adjusted z-score is reported as -1.04 (active). GGUUAUGAACUUUGGAUAATT against GPR103 gave a median seed-adjusted z-score of 0. With GCAGUGACCUUCAAAGUGATT against PTPRN2 the median seed-adjusted z-score was -0.104. With GGCUGUUUGUGAUGGAUAATT against GALNT2 the median seed-adjusted z-score was 0.0798. For CCGUAUUUCUAGUUCCCUUTT against ZNF442, the median seed-adjusted z-score was 1.06 (active). UAAGAACACCGUUACCCAATT against NLGN4X showed a median seed-adjusted z-score of -0.1. For UAAAAUCUAGGGAUCCAAUTT against POLR2K, the median seed-adjusted z-score was -3.72 (active). For GGAGUUCAUCAAUAUGAAUTT against MLF1, the median seed-adjusted z-score was 0.258. For GGAAUUGGUUUCAGUCAAATT against RCOR1, the median seed-adjusted z-score was -1.13 (active). For UGGAGUAAAUGAUAAGAUATT against TRIM45, the median seed-adjusted z-score was -0.0974. CCAACGACCUGGUUAUGAATT against FBP1 showed a median seed-adjusted z-score of -0.221. For CGACAAGUCUGACAGGGAUTT against PQBP1, the median seed-adjusted z-score was -1.12 (active). Sequence CAGUCAAGCUUGGAGUUAATT against SYTL3 has a median seed-adjusted z-score of 0.236. In the case of GCAGUGCGUUCAGUGCAAATT against FHL2, the median seed-adjusted z-score is reported as 0.475. Work on GUAUGGACACCAUUAGUAATT against DTX3L yielded a median seed-adjusted z-score of 0.0785. Sequence GGGUGUCUAAAGGUACAUATT against FSD2 has a median seed-adjusted z-score of 0.359. With GGAUAAGGACGACCAGAUUTT against HPCAL4 the median seed-adjusted z-score was 0.282. In the case of AAGUGGGAGUUACAUUAAATT against DLGAP2, the median seed-adjusted z-score is reported as 0.295. Work on GGCUUAUGGAGGACCCUAUTT against NCOR1 yielded a median seed-adjusted z-score of 0.0767. Sequence GAAUAACUGCUGCUUGUAATT against TTRAP has a median seed-adjusted z-score of -0.33. In the case of CGAGAUAACUACUGCCGAUTT against PCOLCE2, the median seed-adjusted z-score is reported as -1.15 (active). In the case of GCAGAAUUCUGACGAUGAUTT against LEO1, the median seed-adjusted z-score is reported as 1.2 (active). For GGAUCUUGAAUUCAACUAUTT against TLR8, the median seed-adjusted z-score was 0. GUUUCACCAUCGUUCGUGATT against PROKR2 showed a median seed-adjusted z-score of 0.328. With GCAGGACCCAUUACGGCUATT against DPEP1 the median seed-adjusted z-score was -0.886. With GGAUAGCUAAAGAAAUUCATT against IMPA1 the median seed-adjusted z-score was -0.295. CCACGUCUCUGGAGAGUUUTT against ALAD gave a median seed-adjusted z-score of 0.0952. GGAAGAUCCUCUACCAGAATT against LATS2 showed a median seed-adjusted z-score of -0.245. With GCCUGACAGUGGUAUACAATT against COPZ1 the median seed-adjusted z-score was -1.02 (active). Sequence CCCUGUCUAUAAUUUCUUUTT against DGCR8 has a median seed-adjusted z-score of -0.266. Sequence GGGCUAGAUCUGUAUCUUATT against TSC22D3 has a median seed-adjusted z-score of 0.0129. GAUGUACCUUGAUACAGUATT against IDH3A gave a median seed-adjusted z-score of 0.137. UGGAGUAAAUAGUUCUAAUTT against UBE2V1 showed a median seed-adjusted z-score of 0.745. AAAGCACAGUGUUAAAUGATT against TAC1 gave a median seed-adjusted z-score of 0.0499. For CGAUUCCAGCAGUAGCUCATT against AP3B2, the median seed-adjusted z-score was -2.45 (active). UGGGUUGGAUGAUACCUUATT against GATA5 gave a median seed-adjusted z-score of 0.15. Sequence AGGUCUCAGAUGAAGCGGUTT against PPM1B has a median seed-adjusted z-score of 0. In the case of GAAUAAGUGACUAUCCAAATT against SENP2, the median seed-adjusted z-score is reported as 0. UCAUCGAACUGAAUACCAATT against STARD3 gave a median seed-adjusted z-score of -0.314. Work on CACUAUUGCAUGUAUCGAATT against ARHGAP10 yielded a median seed-adjusted z-score of -0.458. For GGAGAUCUCUCGUCUCAAUTT against KCNH4, the median seed-adjusted z-score was -0.769. CCCUAAUUCUUCGUCAUAATT against AMIGO2 showed a median seed-adjusted z-score of -0.258. Work on CUAUAAGUCUAGUAGCAAATT against WNK2 yielded a median seed-adjusted z-score of 0.212. With CAACUACAACUGUGAGAUUTT against SF3A3 the median seed-adjusted z-score was -2.1 (active). Work on CCAAUAUUGUGGAUCCUUUTT against HTR4 yielded a median seed-adjusted z-score of 0.444. For GGACAAAACUCCUCUCUAUTT against MED27, the median seed-adjusted z-score was -1.62 (active). In the case of CCAUGGAUUUUAUGAGGAATT against ECHDC1, the median seed-adjusted z-score is reported as 0.554. With CCAUUUCCAGAGGCCCAGATT against SLC22A12 the median seed-adjusted z-score was -0.148. GGAACACGCUGACAGGACATT against FZR1 showed a median seed-adjusted z-score of 0.729. Work on GGAAGGCUUUUAGCAAUGATT against ZNF570 yielded a median seed-adjusted z-score of 0.662. For GGUGGAGGACCAAACAGAATT against MGAT4B, the median seed-adjusted z-score was 0.0142. For AGAAUGCACCAAACAAACATT against DOLPP1, the median seed-adjusted z-score was 0.00977. CGUGUUCCGAGAAAACGAATT against PLEKHM2 gave a median seed-adjusted z-score of 0.593. Work on GGAGGGCAUUGUCACUAAATT against MCM3 yielded a median seed-adjusted z-score of 0.339. With GGUUCUAACUUCGAAAAAUTT against DNAJC8 the median seed-adjusted z-score was -1.62 (active). Work on GGUAAUCUUUAUGAAGAGATT against GCM1 yielded a median seed-adjusted z-score of 0.0197. With GCUGAGCUCAGUAACCACATT against LCAT the median seed-adjusted z-score was 0.526. Sequence GCCCGAAAGAGAAAGCGAATT against POU5F1 has a median seed-adjusted z-score of 0.0495.

— PubChem BioAssay AID1347426 (Functional Genomics Laboratory (NCATS/FGL), 2020)
